{"source": "PubChem BioAssay (NCATS)"}
{"test": "qHTS profiling of the MIPE4 collection as inhibitors of Plasmodium falciparum (HB3) proliferation (AID 743347);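 further: plate controls were DMSO vehicle wells for no effect and artemisinin wells for full effect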", "conditions": "P. falciparum HB3 in erythrocytes, SYBR Green DNA, 72 h; at 28.5 µM (top of the series)", "outline": "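Parasite DNA was quantified by SYBR Green I fluorescence (ex 485, em 535 nm) after overnight lysis in saponin/Triton buffer at room temperature. Cultures at 0.3% parasitemia and 2.5% hematocrit were first exposed to compound for 72 h at 37 C; signals were normalised to artemisinin (0.29 uM) and vehicle wells.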", "units": {"growth, % of control": "%"}}
{"smiles": "COC1=C[C@@H]2[C@@H]3Cc4ccc(OC)c(O)c4[C@]2(CCN3C)CC1=O", "growth, % of control": 106}
{"smiles": "CC(C)[C@]12O[C@@H]1[C@@H]1O[C@]13[C@]1(O[C@H]1C[C@@H]1C4=C(CC[C@@]13C)C(=O)OC4)[C@H]2O", "growth, % of control": 44.2}
{"smiles": "C[C@]12CC[C@@H]3[C@@H](CCC4=CC(=O)CC[C@@H]43)[C@@H]1CC[C@@H]2OC(=O)CCc1ccccc1", "growth, % of control": 90.8}
{"smiles": "CC(=O)N(C)c1cccc(-c2ccnc3c(C(=O)c4cccs4)cnn23)c1", "growth, % of control": 50.4}
{"smiles": "O=C(N[C@H]1CN2CCC1CC2)c1ccc(Cl)cc1", "growth, % of control": 71.8}
{"smiles": "C#C[C@]1(O)C=C[C@@H]2[C@@H]3CCC4=CC(=O)CC[C@@H]4[C@H]3CC[C@@]21CC", "growth, % of control": 41.2}
{"smiles": "COc1ccc(N(C(=O)Oc2c(C)cccc2C)c2ccnc(Nc3ccc(N4CCN(C)CC4)cc3)n2)c(OC)c1", "growth, % of control": 9.74}
{"smiles": "N#C[C@H](O[C@@H]1O[C@H](CO[C@@H]2O[C@H](CO)[C@H](O)[C@H](O)[C@H]2O)[C@H](O)[C@H](O)[C@H]1O)c1ccccc1", "growth, % of control": 60.6}
{"smiles": "CC(C)(O)C=CC(=O)[C@](C)(O)[C@H]1[C@H](O)C[C@]2(C)[C@@H]3CC=C4[C@@H](C=C(O)C(=O)C4(C)C)[C@]3(C)C(=O)C[C@@]12C", "growth, % of control": 7.62}
{"smiles": "Clc1ccccc1C(c1ccccc1)(c1ccccc1)n1cccn1", "growth, % of control": 6.73}
{"smiles": "O=C1CCC[C@@H]2[C@H]3CCCN4CCC[C@@H](CN12)[C@@H]34", "growth, % of control": 96.2}
{"smiles": "CC=C(C)C(=O)N[C@@H](c1ccccc1)[C@@H](O)C(=O)O[C@H]1C[C@@]2(O)[C@@H](OC(=O)c3ccccc3)[C@@H]3[C@]4(OC(C)=O)CO[C@@H]4C[C@H](O)[C@@]3(C)C(=O)[C@H](OC(C)=O)C(=C1C)C2(C)C", "growth, % of control": 6.33}
{"smiles": "CCN1C[C@]2(OC(=O)c3ccccc3NC(C)=O)CC[C@H](OC)[C@@]34[C@H]5CC6[C@@H](OC)C[C@](O)(C(C[C@@H]23)[C@@H]14)[C@@]5(O)[C@@H]6OC", "growth, % of control": 85.8}
{"smiles": "NC1CC1c1ccccc1", "note": "(stereo not drawn)", "growth, % of control": 109}
{"smiles": "c1ccc2c(CN3CCNCC3)cccc2c1", "growth, % of control": 109}
{"smiles": "Cc1c(N)nc([C@H](CC(N)=O)NC[C@@H](N)C(N)=O)nc1C(=O)N[C@H](C(=O)N[C@@H](C)[C@H](O)[C@@H](C)C(=O)N[C@@H](C(=O)NCCc1nc(-c2nc(C(=O)NCCC[S+](C)C)cs2)cs1)[C@@H](C)O)C(O[C@H]1O[C@H](CO)[C@H](O)[C@@H](O)[C@@H]1O[C@H]1O[C@H](CO)[C@@H](O)[C@H](OC(N)=O)[C@H]1O)c1cnc[nH]1", "note": "(stereo partly drawn)", "growth, % of control": 68.4}
{"smiles": "COC1=CC(C)=C[C@@H](C)[C@@H](O)[C@@H](C)CC(C)=CC=C[C@H](OC)[C@H]([C@@H](C)[C@@H](O)[C@H](C)[C@@]2(O)C[C@@H](O)[C@H](C)[C@@H](C(C)C)O2)OC1=O", "growth, % of control": 8.98}
{"smiles": "N=c1c2c(-c3ccccc3)c(-c3ccccc3)n(Cc3ccccc3)c2ncn1C1CCC(O)CC1", "note": "(stereo not drawn)", "growth, % of control": 9.68}
{"smiles": "CC(=O)O[C@@]12CO[C@H]1C[C@H](O)[C@@]1(C)C(=O)[C@H](O)C3=C(C)[C@@H](O)C[C@@](O)([C@@H](OC(=O)c4ccccc4)[C@@H]21)C3(C)C", "growth, % of control": 34.8}
{"smiles": "COC(=O)[C@@H](N)CCCN=C(N)N[N+](=O)[O-]", "growth, % of control": 92.1}
{"smiles": "O=C1C=CC[C@@H]2[C@H]3CCCN4CCC[C@@H](CN12)[C@@H]34", "growth, % of control": 97.5}
{"smiles": "CCCN1CCO[C@@H]2c3cc(O)ccc3OC[C@@H]21", "growth, % of control": 77.3}
{"smiles": "CC(=Cc1csc(C)n1)[C@@H]1C[C@H]2O[C@]2(C)CCC[C@H](C)[C@@H](O)[C@@H](C)C(=O)C(C)(C)[C@@H](O)CC(=O)O1", "growth, % of control": 16.9}
{"smiles": "COc1cc2cc(c1Cl)N(C)C(=O)C[C@H](OC(=O)C(C)C)[C@]1(C)O[C@H]1[C@H](C)[C@@H]1C[C@@](O)(NC(=O)O1)[C@H](OC)C=CC=C(C)C2", "growth, % of control": 9.61}
{"smiles": "C[C@]12CCC(=O)C(O)=C1CC[C@@H]1[C@H]3CCC(=O)[C@@]3(C)CC[C@@H]12", "growth, % of control": 54.8}
{"smiles": "O=C(N[C@@H](COc1ccc2[nH]c(=O)[nH]c2c1)c1ccccc1)c1cccn(Cc2ccc(F)c(F)c2)c1=O", "growth, % of control": 63.1}
{"smiles": "C[C@@H]1[C@H](O)[C@@H](C)C=CC=CCCC=CC=CC=CC=C[C@H](O[C@H]2O[C@@H](C)[C@H](O)[C@@H](N)[C@@H]2O)CC2O[C@](O)(C[C@@H](O)[C@H](O)CC[C@@H](O)C[C@@H](O)C[C@@H](O)CC(=O)O[C@H]1C)C[C@H](O)[C@H]2C(=O)O", "growth, % of control": 83.8}
{"smiles": "CN1[C@H]2CC(O)C[C@H]1[C@H]1O[C@H]12", "note": "(stereo partly drawn)", "growth, % of control": 7.31}
